Measurements from PubChem BioAssay AID492998 (Southern Research Specialized Biocontainment Screening …, 2010).
The campaign covered roughly 2,300 compounds. About 550 (24%) were called active. How the calls were made is not given here. Only a sample is shown. Measured potencies and affinities stand elsewhere.

Test: Vero E6 cell cytotoxicity, dose response, cytotoxicity control for non-replicating M. tuberculosis project, secondary assay (AID 492998)
Details: series mostly up to 20 µM

Row | SMILES | outcome
1 | CCOc1ccc(-c2nnc(NC(=O)CCCOc3cccc(C)c3)o2)cc1 | inactive
2 | COc1ccc(C(=O)Nc2nnc(C3=COCCO3)o2)cc1 | inactive
3 | COC(=O)c1ccc(OCC(=O)c2cccc(OC)c2)cc1 | inactive
4 | N[C@@H](Cc1ccccc1)c1nnc(SC/C=C/c2ccccc2)o1 | inactive
5 | CSCCC(=O)N1CCCC(N2CCN(c3cccc(C(F)(F)F)c3)CC2)C1 (stereo not drawn) | inactive
6 | COc1cccc(CN2CCC(N(CCc3ccccc3)Cc3ccccc3)CC2)c1OC | inactive
7 | Cc1cc2ccccc2n1CCNC(=O)C(C)(C)C | inactive
8 | O=C(COc1ccc(Nc2ccccc2)cc1)OCC(=O)N1CCCCC1 | inactive
9 | CCc1nnc(NC(=O)c2cc3ccccc3oc2=O)s1 | inactive
10 | CC(C)c1nnc(NC(=O)c2sc3ccccc3c2Cl)s1 | inactive
11 | O=C(Nc1sc2c(c1C(=O)O)CCCCC2)c1ccccc1F | inactive
12 | O=C(c1ccc([N+](=O)[O-])o1)N1CCc2ccccc2C1 | inactive
13 | O=C(Nc1sc2c(c1C(=O)O)CCCC2)c1ccc(F)cc1 | inactive
14 | CC(C)Cn1c(N)c(C(=O)COC(=O)c2ccc([N+](=O)[O-])o2)c(=O)n(C)c1=O | inactive
15 | COC(=O)c1sc(NC(=O)c2ccc([N+](=O)[O-])o2)c(C#N)c1C | inactive
16 | COc1ccc(COc2cccc(C=O)c2)cc1 | inactive
17 | CCc1ccccc1NC(=O)C1COc2ccccc2O1 (stereo not drawn) | inactive
18 | O=C(OCc1cccc(F)c1)c1ccc2c(=O)n3c(nc2c1)CCC3 | inactive
19 | Cc1c(Cl)cccc1NC(=O)C(=O)NNC(=O)c1ccccc1F | inactive
20 | COc1cccc(N2C(=O)NC(=O)/C(=C/c3ccc([N+](=O)[O-])s3)C2=O)c1 | inactive
21 | c1ccc2sc(SCc3ccc(-c4nnco4)cc3)nc2c1 | inactive
22 | Oc1c(Br)cc(Br)cc1/C=N/c1nccs1 | inactive
23 | C/C(=N\NC(=O)c1nn(C)cc1Cl)c1ccncc1 | inactive
24 | CCOc1ccc(OCC(=O)Nc2ccc(OC)cc2)cc1 | inactive

Row | SMILES | outcome
25 | CC(=O)c1ccc(OC(=O)c2ccc(-n3nc(C)cc3C)cc2)cc1 | inactive
26 | CCOc1ccc(NC(=O)Cn2sc3nc(C)cc(C)c3c2=O)cc1 | inactive
27 | Cc1cc(N2CCC(C)CC2)nc(-n2nc(C)cc2C)n1 | inactive
28 | CC1(C)OC(c2ccccc2)=C/C(=C\C=N\NC(=O)c2ccncc2)O1 | inactive
29 | COc1ccc(N2CCN(CC(=O)NC(=O)NC(C)(C)C)CC2)cc1 | inactive
30 | CN(C(=O)COC(=O)c1ccc([N+](=O)[O-])cc1Cl)C1CCCCC1 | inactive
31 | O=C(N/N=C/c1ccc[nH]1)c1ccc(Cl)cc1 | inactive
32 | Cc1ccc(O)c(C(=O)c2cc(C#N)c(=O)n(-c3nccs3)c2)c1 | inactive
33 | O=C(CC1CCCC1)OCn1nnc2ccccc2c1=O | inactive
34 | COc1ccc(-n2c3c(cc(C(=O)NNc4ccccc4)c2=O)C(=O)CC(C)(C)C3)cc1 | inactive
35 | CCOC(=O)c1c(C)nc2c3ccccc3ccn12 | inactive
36 | CCOC(=O)Cc1ccc(NCc2ccc(Cl)cc2)cc1 | inactive
37 | CCOC(=O)C1(O)CC(C)=NN1C(=O)c1cccc(Br)c1 (stereo not drawn) | inactive
38 | CCOC(=O)Cc1cc(=O)n2[nH]cc(-c3ccc(Cl)cc3)c2n1 | inactive
39 | CCOc1ccc(NC(=O)CCc2ccc(C)o2)cc1 | inactive
40 | CC(C)(C)NC(=O)C(=O)NNC(=O)COc1ccc(Br)cc1 | inactive
41 | O=C(COC(=O)c1cccc(C(F)(F)F)c1)NCc1ccccc1 | inactive
42 | CCOC(=O)COc1ccc2c(c1)c(C(=O)OCC)c(C)n2CC | inactive
43 | CCCCN1CCC(O)(c2ccccc2)C(C(=O)c2ccccc2)C1 (stereo not drawn) | inactive
44 | CCOc1c(OC(C)=O)ccc(/C=C2\N=C(SCC)SC2=O)c1[N+](=O)[O-] | inactive
45 | O=Cc1ccc(OC2OCCOC2Oc2ccc(C=O)cc2)cc1 (stereo not drawn) | inactive
46 | Cc1cc2nc(CSc3ccc(Cl)cc3)cc(=O)n2[nH]1 | inactive
47 | CS(=O)(=O)Cc1nc2ccccc2oc1=O | inactive
48 | COc1cccc2cc(-c3nc4ccccc4o3)c(=O)oc12 | inactive

Row | SMILES | outcome
49 | O=C(CCN1CCN(C/C=C/c2ccccc2)CC1)Nc1ccc(Cl)cc1 | inactive
50 | Cc1ccc(-c2nnc(COC(=O)c3cccs3)o2)cc1 | inactive
51 | CCOC(=O)C(=NCCOC)NNc1cc(Cl)ccc1Cl | inactive
52 | OC(COc1ccccc1Cl)CN1CCN(CC(O)COc2ccccc2Cl)CC1 (stereo not drawn) | inactive
53 | O=C(COc1ccccc1)NCCSCc1ccc(Cl)cc1 | inactive
54 | OC(COc1ccc2ccccc2c1Br)Cn1ccnc1 (stereo not drawn) | inactive
55 | Cc1cccc(OCC(O)Cn2c(=N)n(Cc3ccccc3)c3ccccc32)c1 (stereo not drawn) | inactive
56 | CC(=O)n1cc(/C=C2/N=C(c3ccccc3)OC2=O)c2ccccc21 | inactive
57 | COc1cc(C(=O)ON=C2C=C(C)C(=O)C(C)=C2)cc(OC)c1OC | inactive
58 | CCOCC(=O)Nc1ccc(C)c(Cl)c1 | inactive
59 | Cc1cc(NC(=O)COC(=O)COc2ccc(C(=O)c3ccccc3)cc2)no1 | inactive
60 | O=C(O)c1ccc(NCc2ccc(Br)cc2)cc1 | inactive
61 | CC(=O)Nc1ccc(NC(=O)[C@@H]2CCCC[C@@H]2C(=O)O)cc1 | inactive
62 | O=C(COc1ccc2ccccc2c1)N1CCCC1 | inactive
63 | Nc1c(Cl)cc(Cl)cc1C(=O)OCC(=O)N1CCCC1 | inactive
64 | CCOC(=O)c1ccc(-c2ccc(C(=O)Nc3cccnc3)o2)cc1 | inactive
65 | CCC(C)NCCOc1ccc(C(C)(C)c2ccccc2)cc1 (stereo not drawn) | inactive
66 | CCOC(=O)C1CCCN(Cc2ccc(OCc3ccccc3)cc2)C1 (stereo not drawn) | inactive
67 | CN=C1S/C(=C\c2ccc(OCC(=O)OC)c(OC)c2)C(=O)N1C | inactive
68 | CC(C)CSc1nnc2c3ccccc3n(C)c2n1 | inactive
69 | CC(C)[C@@H]1CC[C@@H](C)C[C@H]1OC(=O)C[n+]1cc(-c2ccc(Cl)cc2)n2c1CCCCC2 | inactive
70 | COc1ccc(NC(=O)c2cc3ccccc3o2)cc1 | inactive
71 | CCCn1nnnc1NCc1ccc(C(C)C)cc1 | inactive
72 | CCc1nonc1NC(=O)COc1ccc(Cl)c(C)c1 | inactive

Row | SMILES | outcome
73 | O=C1/C(=C/c2ccccn2)COc2ccccc21 | inactive
74 | Cn1nnc(NC(=O)COc2ccc(C3CCCCC3)cc2)n1 | inactive
75 | O=C(NCc1ccc(F)cc1)c1cnccn1 | inactive
76 | O=C(Oc1ccccc1)c1ccc(COC(=O)c2cnccn2)cc1 | inactive
77 | COc1c[nH]n(C2CCCCC2)c(=O)c1=O | inactive
78 | CCCN(Cc1nnc(-c2ccccc2Cl)o1)C(=O)c1cc([N+](=O)[O-])cc([N+](=O)[O-])c1 | inactive
79 | Cc1ccc(NC(=O)COc2ccc3c(c2)CCC3)nc1 | inactive
80 | COc1ccc(CNC(=O)c2cc3cccc(O)c3oc2=N)cc1 | inactive
81 | CCc1ccc(N2NC(=O)/C(=C/C=C/c3ccco3)C2=O)cc1 | inactive
82 | O=C(COc1cccc2ccccc12)Nc1nc2ccccc2[nH]1 | inactive
83 | CC1Cc2cc(/C=C3/SC(=S)NC3=O)ccc2O1 (stereo not drawn) | inactive
84 | c1ccc(-c2nc(NCCCn3ccnc3)c3ccccc3n2)cc1 | inactive
85 | Cc1cccc2cc(C#N)c(NCCCn3ccnc3)nc12 | inactive
86 | O=C(COC(=O)CCc1c[nH]c2ccccc12)Nc1cc([N+](=O)[O-])ccc1Cl | inactive
87 | Cc1nnc(N/N=C/c2cccc(OCc3ccc(Cl)c(Cl)c3)c2)n1N | inactive
88 | CCCCCCC1CC(C)(C(=O)CNc2nncs2)OC1=O (stereo not drawn) | inactive
89 | CCCn1nnc(NC(=O)COc2ccc(CC)cc2)n1 | inactive
90 | CNC(=O)c1[nH]cnc1C(=O)Nc1ccc(Cl)cc1 | inactive
91 | Cc1nc(C(=O)Nc2ccccc2)sc1C(=O)Nc1ccccc1 | inactive
92 | Nc1nnc(Sc2ncccc2[N+](=O)[O-])s1 | inactive
93 | CC(C)OC(=O)C(C)Oc1ccc(C(=O)NCCc2ccccc2)cc1 (stereo not drawn) | inactive
94 | CC(=O)c1cc2c(ccc3ccccc32)oc1=O | inactive
95 | Cn1cccc1/C=C1/C(=O)NC(=S)N(Cc2ccc(F)cc2)C1=O | inactive
96 | Cc1ccc(/C=C2/C(=O)NC(=O)N(CCc3ccc(F)cc3)C2=O)s1 | inactive

Row | SMILES | outcome
97 | O=C1CC(N2CCSCC2)C(=O)N1CCc1ccccc1 (stereo not drawn) | inactive
98 | CCCCSc1nnc(-c2cc(Br)ccc2N)c(=O)[nH]1 | inactive
99 | O=C(NCCc1cccc(Cl)c1)c1cc2ccccc2oc1=O | inactive
100 | Cc1ccc(-c2ccc(/C=N/NC(=O)CN3CCCC3)o2)cc1Cl | inactive
101 | O=C(N/N=C/c1ccccn1)c1cc([N+](=O)[O-])cc([N+](=O)[O-])c1 | inactive
102 | COc1ccccc1OCCNC(=O)c1cc([N+](=O)[O-])cc([N+](=O)[O-])c1 | inactive
103 | COC(=O)C1=C(C)N(CC2CC2)C(=NCc2cccc(Cl)c2)N[C@H]1c1ccccc1 | inactive
104 | O=C(COc1ccc(Br)cc1)N/N=C1/SCC(=O)N1Cc1ccccc1 | inactive
105 | CC(=O)c1c(O)cc(=O)n(-c2ccccc2)c1-c1ccc(C)cc1 | inactive
106 | CN(C)CCC(=O)N1c2ccccc2Sc2ccc(Cl)cc21 | inactive
107 | CCOC(=O)c1ccc(NC(=O)NS(=O)(=O)c2ccc(C)cc2)cc1 | inactive
108 | O=C(OCCCCN1C(=O)c2ccccc2C1=O)c1ccc(Br)o1 | inactive
109 | CC(C)Cc1nnc(NC(=O)CCS(=O)(=O)c2ccc(Cl)cc2)s1 | inactive
110 | O=C(CCS(=O)(=O)c1ccccc1)Nc1nnc(-c2ccco2)o1 | inactive
111 | COc1ccc(C2(O)CCN(CC(=O)Nc3nc(-c4ccccc4)cs3)CC2)cc1 | inactive
112 | O=C(COc1ccc2ccccc2c1)Nc1nccs1 | inactive
113 | Cc1cccc(NC(=O)COC(=O)CCc2c[nH]c3ccccc23)c1C | inactive
114 | O=C(COC(=O)COc1ccc(Nc2ccccc2)cc1)NCc1ccco1 | inactive
115 | O=C(Nc1nc2ccccc2[nH]1)c1ccc(F)cc1 | inactive
116 | CCOc1ccc(C(=O)Nc2nc3ccccc3[nH]2)cc1OCC | inactive
117 | c1ccc2[nH]c(NC3=NCCC3)nc2c1 | inactive
118 | Cc1cc2n(n1)SC(Nc1ccccc1)N2 (stereo not drawn) | inactive
